Screens: PubChem BioAssay, Sanford-Burnham Center for Chemical Genomics
A selection: hits, their analogues and other compounds. The true share with any hit is near 3.1%.
HIF-2a inh: inhibitors of HIF-2a; AID 624352; 786-0 RCC cells HIF-2a reporter, luciferase luminescence, overnight; inhibition, % at 18.8 µM; actives 0.72% (n = 360,000);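 active means inhibition of the luminescence signal of 40% or more relative to plate controls, in a single-dose primary screen at 18.75 µM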
KKLEB cytotox: counter-screen for CF NF-kB inhibitors: cytotoxicity; AID 602141; activity change (cytotoxicity), % at 5 µM; actives 0.36% (n = 360,000); KKLEB CF airway cells viability, ATPlite luminescence, overnight; stronger effect = lower value; cells stimulated with P. aeruginosa culture filtrate;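 active means corrected activity change at or below -50% at 5 µM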
PPC-1+TRAIL kill: PPC-1 cancer cell killing with TRAIL present | PPC-1 cells + TRAIL, ATPLite viability luminescence | cell killing (% activity), % at 4 µM or 5 µM | actives 0.41% (n = 220,000);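 active means cell killing above 50% in the first pass at 4 µM, then a duplicate retest at 5 µM averaging 50% or more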;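 further: plate controls were cells with TRAIL plus DMSO for no effect and medium-only wells lacking cells for full effect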
TRAIL sens C8: caspase-8 TRAIL sensitization; NB7+C8 cells + TRAIL, ATPlite viability luminescence; inhibition (viability loss, TRAIL sensitization), % at 10 µM; actives 1% (n = 360,000); AID 624354;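 active means compounds causing at least 50% loss of cell viability in the single-dose screen, relative to plate controls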
CF NFkB inh: blocks PAF-induced NF-kB reporter in cystic fibrosis cells; KKLEB NF-kB-GFP reporter, GFP fluorescence overnight; inhibition, % at 5 µM; actives 0.86% (n = 360,000); AID 588850;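 active means at least 50% inhibition at 5 µM, scaled per plate between neutral and stimulator controls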;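 further: PAF is a Pseudomonas aeruginosa culture filtrate used as stimulus; plate controls were PAF-stimulated DMSO wells for no effect and unstimulated DMSO wells for full effect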
Peg3 prom inh: Peg3 promoter activity inhibition. HeLa PEG-Prom luciferase reporter, luminescence, overnight. inhibition, % at 20 µM. actives 1.7% (n = 360,000). AID 588405;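 active means inhibition of at least 50% at 20 µM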
Active calls of the source: *; x = no result shown.

SMILES | HIF-2a inh | KKLEB cytotox | PPC-1+TRAIL kill | TRAIL sens C8 | CF NFkB inh | Peg3 prom inh
COc1cccc(/C=C2\SC(=S)N(CCC(=O)N3CCCCC3)C2=O)c1 | 46* | 7 | x | 27 | 48 | 90*
Cc1cc2nc(C3CCCCC3)c(Cc3cccc(F)c3)n2c(C)c1Br | -7 | 1 | x | 4 | 36 | 1
C=CCOc1ccccc1CN(C(=O)CCl)c1ccc2c(c1)OCO2 | -14 | -85* | x | 96* | 92* | -18
COc1ccc(C(=O)N2C=Cc3ccccc3C2C#N)cc1 (stereo not drawn) | 9 | 3 | x | 8 | -15 | 0
O=C(Nc1ccccc1F)c1nc[nH]c1C(=O)NCc1ccccc1 | -17 | 2 | x | 9 | -12 | 20
CCCCNC(=O)c1ccc(Cn2c(=S)[nH]c3c([nH]c4ccc(OC)cc43)c2=O)cc1 | -13 | -63* | 17 | 70* | 60* | 80*
O=C(c1ccco1)n1c(=S)nc2ccccn21 | -210 | 7 | 16 | 36 | -8 | -246
O=C(O)c1ccc2c(c1)C(=O)N(c1ccc(OCc3ccccc3)cc1)C2=O | 12 | -17 | x | 7 | -13 | 14
Cc1cccc(NC(=O)[C@H](Cc2c[nH]c3ccccc23)NC(=O)[C@@H]2Cc3ccccc3CN2)c1 | -41 | 13 | x | 18 | -12 | -13
CCOC(=O)COc1ccccc1/C=N/O | 16 | -4 | 8 | 1 | 1 | -103
CCCCCCCCCc1nc2sc3c(c2c(=O)n1NC(=O)c1ccccc1[N+](=O)[O-])CC(C)(C)OC3 | -1 | -33 | -2 | -8 | 44 | 31
CN(C)c1ccc(Cc2cc3c(O)ccc(O)c3cc(Cc3ccc(N(C)C)cc3)c2=O)cc1 | 48* | 1 | x | -4 | -8 | 25
N/C(=N\OC(=O)COc1ccc(Br)cc1Cl)c1ccccn1 | -56 | -23 | 38 | 66* | 2 | -183
CCOc1ccc(/C=C2\SC(=S)N(CCC(=O)O)C2=O)cc1 | 91* | 0 | 23 | 22 | 8 | 24
COc1ccc2c(CC(=O)Nc3ncc(C)s3)coc2c1 | -238 | -7 | 14 | 20 | 26 | 65*
CSCCNC(=O)C1(C)CCN1C(=O)CCc1ccccc1 (stereo not drawn) | 3 | 4 | x | 6 | 6 | 9
COc1ccc(-n2c(C)cc(C(=O)CN3C(=O)c4ccccc4C3=O)c2C)cc1 | -98 | 8 | -5 | 1 | 9 | -37
CCCCNc1c(-c2ccc(OC)c(SC3CCCCC3)c2)nc2ccc(C)cn12 | -50 | -6 | x | 10 | 22 | 98*
CC(C)[C@H](CO)NC(=O)[C@H]1O[C@@H](n2ccc(=O)[nH]c2=O)[C@H](O)[C@@H]1O | 3 | 7 | x | 7 | -2 | -7
COc1ccc(-c2nc(NC(=O)c3ccco3)sc2C)cc1 | -220 | 1 | x | 22 | 0 | -180
NS(=O)(=O)c1ccc(CCNCc2ccccc2OCc2ccc(Cl)cc2)cc1 | -2 | 0 | x | 18 | 14 | 87*
NC(Cc1ccc(Cl)cc1)c1csc(Nc2ccc(C(=O)c3ccccc3)cc2)n1 (stereo not drawn) | 2 | 8 | x | 28 | 9 | 97*
CCOC(=O)[C@H]1[C@H]2COc3ccc(Cl)cc3[C@@H]2N2C(=O)[C@@H](C)NC(=O)[C@@]12C | 8 | 10 | x | -11 | -16 | 9
CC(=O)c1ccc(NC(=O)Nc2cccnc2)cc1 | -140 | -8 | x | 52* | 14 | -162
CC1(C)OC(=O)C2=C(C[C@@H](C3CCCCC3)O[C@H]2c2ccc(F)cc2)O1 | 6 | 5 | x | 8 | -1 | 16
SMILES | HIF-2a inh | KKLEB cytotox | PPC-1+TRAIL kill | TRAIL sens C8 | CF NFkB inh | Peg3 prom inh
CCCOc1ccc(C(=O)N/N=C/c2c[nH]c3ccc(Br)cc23)cc1 | 14 | 2 | x | -16 | 2 | 51*
COC(=O)c1cc(=O)n(CCc2ccccc2)c(=Nc2ccc(F)cc2)s1 | 10 | -14 | -2 | 12 | -1 | 15
CCOc1ccc(C(=O)Nc2ccccc2N2CCN(C(=O)c3ccccc3)CC2)cc1[N+](=O)[O-] | 18 | -30 | x | 31 | 29 | 47
CCN(CC)CCn1c(SCC(=O)Nc2ccc(F)cc2)nc2c(sc3ccccc32)c1=O | x | x | 19 | x | x | x
O=C(Oc1c(CN2CCOCC2)cc(Cl)c2cccnc12)c1cccs1 | 13 | 4 | 25 | 52* | -2 | 26
CCOC(=O)C1(C(N)=O)OC1(c1ccc(Cl)cc1)c1ccccc1Cl (stereo not drawn) | -1 | 10 | x | 3 | -9 | 69*
CSc1nc2ccc(NC(=O)c3ccccn3)cc2s1 | -32 | -39 | x | 82* | -4 | -91
O=C1CSC(=S)N1c1cccc(O)c1 | 48* | -18 | x | -1 | 43 | 32
CSc1nc(N)nc(SCC(=O)Nc2ccc(Cl)cc2)c1C#N | -145 | -17 | 7 | 25 | 0 | -96
O=C(Nc1nc(-c2ccccc2)cs1)c1ccc(N2CCOCC2)c([N+](=O)[O-])c1 | -15 | -17 | 42 | 83* | 8 | 67*
COc1ccc(/C=C2\SC(=S)N(CCC(=O)N3CCCCC3)C2=O)cc1 | 76* | 0 | x | -5 | 12 | 50*
CC(=O)Nc1ccc(/C=N/Nc2nc3ccccc3[nH]2)cc1 | -118 | 12 | 12 | 75* | -24 | -88
CN(C)S(=O)(=O)c1ccc(Cl)c(NC(=O)CSc2nc3c(cc2C#N)C(=O)CC(C)(C)C3)c1 | 17 | -4 | 13 | 12 | 28 | -15
O=C(c1ccccc1F)N1CCN(C(=O)C2CC2)CC1 | 12 | 18 | x | 4 | -15 | 16
Cc1ccc(S(=O)(=O)N2C[C@H]3C(=O)C[C@@H](c4ccccc4)N(S(=O)(=O)c4ccc(C)cc4)[C@H]3C[C@H]2c2ccc(Cl)cc2)cc1 | 6 | 4 | x | -1 | 15 | -10
O=C(Nc1ccccc1N1CCCCC1)c1ccc(Cl)c([N+](=O)[O-])c1 | 17 | 0 | 30 | -8 | -2 | 101*
Cc1ccc(-c2nc(-c3ccncc3)no2)c(Cl)c1 | -73 | -44 | x | 55* | 10 | -80
Cc1cc(NCCCn2ccnc2)n2ncc(-c3ccc(Cl)cc3)c2n1 | -162 | -55* | 7 | 54* | 55* | -55
CN1CCN(Cc2nc3ccccc3c(=O)n2Cc2nc(-c3cccc([N+](=O)[O-])c3)cs2)CC1 | -14 | -7 | 14 | 21 | -13 | 50*
COc1ccc2oc(C(=O)Nc3nc(C)cs3)c(C)c2c1 | -188 | 12 | x | 60* | 2 | -270
O=C(COC(=O)c1ccccc1O)NC12CC3CC(CC(C3)C1)C2 | -45 | 12 | x | 7 | -10 | -212
CC1CCCN(CCCNC(=O)c2ccc3c(c2)N(Cc2cccc(Cl)c2)C(=O)c2ccccc2S3=O)C1 (stereo not drawn) | 8 | 0 | x | 11 | 2 | 57*
N/C(=N\OC(=O)c1ccco1)c1ccc(Cl)cc1 | -224 | 2 | 3 | -6 | -11 | -250
CC(=O)C1(O)C(C)CC2C3CC=C4CC(O)CCC4(C)C3CCC21C (stereo not drawn) | 10 | 4 | x | 9 | -8 | 13
O=C1OC2(CCCCC2)OC(=O)C1=CNc1ccc2c(c1)OCO2 | -70 | 2 | 18 | -8 | 6 | -34
COc1cc(/C=C2/CC/C(=C/c3ccc(O)c(OC)c3)C2=O)ccc1O | -19 | -23 | 33 | 11 | 44 | -34
